# Laboratory results: ChEMBL document CHEMBL3988442, “University of Dundee, Small-Polar-MMV Screening Library” (2021)
# Among all 69,000 compounds or so, about 950 (1.4%) showed an effect of 50% or more. Only a selection was taken, and strong results are over-represented in it overall.
# Tested on: Mycobacterium tuberculosis
# Assay: Cornell M. t heat shock assay; note: in the data most compounds retested in dose-response had high values
# Assay type: functional, organism-based
# Set-up: dose or concentration left out as unconfirmed
row,SMILES,Percent Effect
1,CC(C)N(C)Cc1cncc2c1CCN(C1CCOCC1)C2.Cl.Cl.Cl,21.63%
2,O=C(O)C(F)(F)F.O=C(O)C(F)(F)F.O=C1[C@H]2CN(Cc3ccoc3)C[C@H]2CN1CCN1CCCC1,-10.49%
3,Fc1cnc(N2CCCC3(CCN(Cc4ccco4)C3)C2)nc1.O=C(O)C(F)(F)F.O=C(O)C(F)(F)F (stereo unspecified),-39.88%
4,Cc1ccsc1-c1cccc(-c2ccn(CC3CCNC3)n2)c1 (stereo unspecified),84.67%
5,Cc1noc([C@]23COC[C@H]2CN(C(=O)CN(C)C)C3)n1.O=C(O)C(F)(F)F,15.78%
6,Cc1ccc(C(=O)N2CCC3(CC2)CC(c2cnn(C)c2)CO3)cn1.O=C(O)C(F)(F)F (stereo unspecified),-3.038%
7,COc1cc(C(=O)Nc2nc(C)no2)cc(OC)c1Br,104.3%
8,Cl.Cn1ccnc1N1CCN(C(=O)Cc2ccccc2)CC1,-7.185%
9,Cc1cnc(CN(C)C2CCN(CC(=O)N(C)c3nccs3)C2)o1 (stereo unspecified),15.65%
10,Cc1ncc2c(n1)CCCC2NC(=O)c1ccc(Cn2cccn2)cc1 (stereo unspecified),72.35%
11,CC(=O)Nc1c(C)noc1/C=C\c1ccc(C)c(S(=O)(=O)NC2CC2)c1,14.26%
12,CN(C)CC1CSCCCN1C(=O)c1ccsc1 (stereo unspecified),-29.65%
13,c1ccc(-c2nc3c(c(NCc4n[nH]c5c4CCC5)n2)CCNC3)cc1,105.2%
14,Cn1ccnc1-c1noc(NCc2ccc(Br)cc2)n1,-1.325%
15,O=C(NCCc1cccc(Cl)c1)C1CCOCC1,-3.977%
16,CC(c1cn2ccsc2n1)N1Cc2ncccc2C1=O (stereo unspecified),-27.43%
17,COCC(=O)N1CCCC1c1ccnc(Nc2cnccn2)n1 (stereo unspecified),-1.39%
18,CS(=O)(=O)N1CCC(C(=O)NC(Cc2ccsc2)c2ccccn2)CC1 (stereo unspecified),-2.015%
19,COc1ncccc1CN1C[C@@H]2COC[C@]2(CNS(C)(=O)=O)C1.O=C(O)C(F)(F)F.O=C(O)C(F)(F)F,-54.94%
20,CCN1C[C@@H]2[C@@H](OC)CCN(S(=O)(=O)c3ccccc3)[C@@H]2C1.O=C(O)C(F)(F)F,-5.885%
21,CCN(CC)CCn1c(NC(=O)c2scnc2C)nc2ccccc21,46.93%
22,Cc1ccccc1N1CCN(c2cc(N(C)C)ncn2)C(C)C1 (stereo unspecified),21.52%
23,CC(C)c1cc(CN2CCNCC2)no1,100.9%

row,SMILES,Percent Effect
1,Cl.c1ccc(CNc2cc(C3CCCNC3)ccn2)nc1 (stereo unspecified),18.31%
2,CC1COC2(CCN(C(=O)Cc3ccncc3)CC2)C1.O=C(O)C(F)(F)F (stereo unspecified),19.29%
3,Cc1ccc(C)c(S(=O)(=O)NCCNc2ccc(-n3cccc3)nn2)c1,35.9%
4,Cc1cccc2nc(CN3CCCC3Cn3cncn3)cn12 (stereo unspecified),-15.33%
5,COCC1c2c(cnn2CC2CC2)CCN1Cc1ccsc1.O=C(O)C(F)(F)F.O=C(O)C(F)(F)F (stereo unspecified),-18.97%
6,CCc1c(C)sc2ncnc(N3CC[C@@H](N4CCOCC4)[C@H](O)C3)c12,11.35%
7,O=C(Nc1ccccn1)c1csc(NC2CCCC2)n1,105.9%
8,CCN(CC)c1nc(Nc2cccc(C(C)O)c2)nc2ccccc12 (stereo unspecified),99.47%
9,Cc1cnn(CC2CCCCN2Cc2ncc(C(C)(C)C)o2)c1 (stereo unspecified),-8.099%
10,Cc1oncc1C(=O)NCc1cc(=O)n2c(n1)CN(CC(C)C)CCC2.O=C(O)C(F)(F)F,-11.26%
11,COc1ccc(CN2C[C@@H]3OCCN(CC4CCCO4)[C@@H]3C2)cc1.O=C(O)C(F)(F)F.O=C(O)C(F)(F)F (stereo partly specified),2.354%
12,CC(C)(O)CCc1cccc(C(=O)NCc2cnn3cccnc23)c1,-5.166%
13,CN(C)[C@@H]1CCN(C(=O)c2ccccn2)[C@H]1Cc1ccncc1,0.1149%
14,NC(=O)Cn1c(SCc2noc(-c3ccsc3)n2)nnc1C1CC1,-1.649%
15,Cc1cc(=O)n(CC(=O)Nc2ccc(Cl)cc2)nc1C,-4.62%
16,CCn1ccc(C(=O)N2CCCC2c2nnc(-c3scnc3C)o2)n1 (stereo unspecified),-2.34%
17,COc1ncccc1CNC1CCc2c(ccc(=O)n2C)C1.O=C(O)C(F)(F)F.O=C(O)C(F)(F)F (stereo unspecified),17.68%
18,Cc1ccc(N2N=C(C(=O)O)S(=O)(=O)c3cccnc32)cc1,-6.267%
19,CC[C@]12CN3C[C@](CC)(CN(C1)C3c1[nH]c(=O)[nH]c(=O)c1C)C2=O (stereo partly specified),72.7%
20,CCO[C@@H]1CC[C@H]2[C@H]1OCCN2Cc1ccoc1.O=C(O)C(F)(F)F,1.857%
21,Cl.O=C(O)CN1CCC(C(F)(F)F)CC1,11.41%
22,CC(C)(C)c1n[nH]cc1CNCC1CCN(CC(F)(F)F)C1.Cl (stereo unspecified),-7.348%
23,CCC1=N[C@@]2(CC[C@@H]3CN(CC4CC4)C[C@@H]32)C(=O)N1C.O=C(O)C(F)(F)F,5.845%
